# Records with an inconclusive call do not appear. Activity calls are given as the source filed them. The call rests on the fitted dose curve.
# Assay: qHTS assay for small molecule agonists of the p53 signaling pathway - cell viability (AID 651633);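 further: p53RE-bla HCT reporter cells with a stable beta-lactamase p53 reporter; nearly all actives have a fitted effect of over 30% in size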
# Conditions: p53RE-bla HCT-116 viability, ATP luminescence, 16 h; series mostly up to 83.3 µM
# From the text: National Center for Advancing Translational Sciences [NCATS]
# NIH Chemical Genomics Center [NCGC]
# U.S. Environmental Protection Agency [EPA]
# National Institutes of Environmental Health Sciences [NIEHS]
# National Toxicology Program [NTP]
# U.S. Food and Drug Administration [FDA]
# p53, a tumor suppressor protein, is activated following cellular insult, including DNA damage and other cellular stresses. The activation of p53 regulates cell fate by inducing DNA repair, cell cycle arrest, apoptosis, or cellular senescence. The activation of p53, therefore, is a good indicator of DNA damage and other cellular stresses. […] The activation of the reporter gene under culture conditions can be detected by fluorescence intensity. This cell line was used to screen the Tox21 compound library in a 1536-well plate format and to identify agonists that activate the p53 signaling pathway.
# Tox21 Assay Protocol Summary:
# The p53RE-bla cells were dispensed at 4,000 cells/5 ul/well in 1536-well black wall/clear bottom plates using a Multidrop dispenser. After the assay plates were incubated at a 37 C/5% CO2 incubator for 5 hours, 23 nL of compounds dissolved in DMSO, positive controls or DMSO only was transferred to the assay plate by a pin tool. The plates were incubated at 37 C for 16 hours. After 1 uL of LiveBLAzerTM B/G FRET substrate was added using a Flying Reagent Dispenser, the plates were incubated at room temperature for 2 hours, and fluorescence intensity was measured by an Envision plate reader.
# For cell viability readout that measures cytotoxicity, 4 ul/well of CellTiter-Glo reagent was added into the assay plates using a Flying Reagent Dispenser. After 30 min incubation at room temperature, the luminescence intensity in the plates was measured using a ViewLux plate reader.
row,SMILES,outcome
1,CC(=O)CCc1ccc(OC(C)=O)cc1,inactive
2,O=S(=O)(O)c1ccc2c(N=Nc3ccc(S(=O)(=O)O)c4ccccc34)c(O)c(S(=O)(=O)O)cc2c1,inactive
3,CC(C)C1OCCN1CCOC(=O)NCCCCCCNC(=O)OCCN1CCOC1C(C)C (stereo not given),inactive
4,CCCCOCCOC(=O)COc1ccc(Cl)cc1Cl,inactive
5,CC1(C)CC(OC(=O)CCCCCCCCC(=O)OC2CC(C)(C)NC(C)(C)C2)CC(C)(C)N1,inactive
6,CC1=NN(c2ccc(S(=O)(=O)O)cc2)C(=O)C1,inactive
7,Cc1ccc2c(c1)C(=O)c1ccccc1C2=O,inactive
8,CC1OCCC1=O (stereo not given),inactive
9,CC(=O)O[C@@H]1CC2CCC1(C)C2(C)C (stereo not given in full),inactive
10,N[C@@H](CSCCCO)C(=O)O,inactive
11,CC1=C(C(=O)O)N2C(=O)[C@@H](NC(=O)[C@H](N)C3=CCC=CC3)[C@H]2SC1,inactive
12,CO/N=C(/C(=O)N[C@@H]1C(=O)N2C(C(=O)[O-])=C(C[n+]3ccn4ncccc43)CS[C@H]12)c1nsc(N)n1,inactive
13,CCOCCOCC,inactive
14,CC1(C)Cc2cccc(N)c2O1,inactive
15,COC(C)(OC)OC,inactive
16,COc1ccc(CCO)cc1,inactive
17,O=C1OCCO1,inactive
18,CC(=O)OC1CCCCC1C(C)(C)C (stereo not given),inactive
19,CCCCCCCCCCCCCCC(=O)NC(CO)CCCCCCCCCCCCCC (stereo not given),inactive
20,CCCC(=O)Nc1ccc(OCC(O)CNC(C)C)c(C(C)=O)c1 (stereo not given),inactive

row,SMILES,outcome
1,CC(Oc1cc(Cl)ccc1Cl)C(=O)O (stereo not given),inactive
2,CCCCCCCCCCCCCCCCCCOCCO,inactive
3,CCC[C@@H]1C[C@@H](C(=O)N[C@@H]([C@H]2O[C@H](SC)[C@H](O)[C@@H](O)[C@H]2O)[C@@H](C)O)N(C)C1,inactive
4,CC(=O)CCC1=C(C)CCCC1(C)C,inactive
5,CCC(=O)c1c(O)cc(O)cc1O,inactive
6,COS(=O)(=O)O,inactive
7,CC(=O)OCC(=O)Nc1cc(C#N)cc(NC(=O)COC(C)=O)c1Cl,inactive
8,N#CCC(=O)NN,inactive
9,CC(C)OC(=O)CCC(=O)OC(C)C,inactive
10,CSc1cnccn1,inactive
11,C[C@H]1[C@@H](c2ccccc2)NC(=O)N1C,inactive
12,CC1(C)O[C@H]2CC(=O)OC[C@]23[C@H]2CC[C@@]4(C)[C@H](c5ccoc5)OC(=O)[C@H]5O[C@]54[C@]2(C)C(=O)C[C@@H]13,inactive
13,O=C[O][Al]([O]C=O)[O]C=O,inactive
14,CC(S)C(C)S (stereo not given),inactive
15,CC(C)(C)NC[C@H](O)COc1cccc2c1CCCC2=O,inactive
16,CCCCCCC1(C)CCC(=O)O1 (stereo not given),inactive
17,C/C(CC(C)C)=N\O,inactive
18,CN(C)CCN(C)CCO,inactive
19,[O]=[Mo](=[O])=[O],inactive
20,CCOC(=O)CC1(C)OCC(C)O1 (stereo not given),inactive
